{"source": "PubChem BioAssay (NCATS)", "note": "Results filed as inconclusive are left out. Unmarked numbers belong to inactive results. The source made the active and inactive calls. Calls follow the shape of the dose curve; as a rule, active = well fitted inhibition curve with a large enough effect in the repeat runs; inconclusive = weak or mixed curves; inactive = no such curve, though single readings can be large or run the other way. % is scaled to controls: 0 for no effect and ±100 for the full control effect; potency is read from the fitted curve at half-maximal effect.", "data": [{"target": "Cytochrome P450 2C9 (Homo sapiens) (UniProt P11712)", "sequence (P11712 whole entry, looked up)": "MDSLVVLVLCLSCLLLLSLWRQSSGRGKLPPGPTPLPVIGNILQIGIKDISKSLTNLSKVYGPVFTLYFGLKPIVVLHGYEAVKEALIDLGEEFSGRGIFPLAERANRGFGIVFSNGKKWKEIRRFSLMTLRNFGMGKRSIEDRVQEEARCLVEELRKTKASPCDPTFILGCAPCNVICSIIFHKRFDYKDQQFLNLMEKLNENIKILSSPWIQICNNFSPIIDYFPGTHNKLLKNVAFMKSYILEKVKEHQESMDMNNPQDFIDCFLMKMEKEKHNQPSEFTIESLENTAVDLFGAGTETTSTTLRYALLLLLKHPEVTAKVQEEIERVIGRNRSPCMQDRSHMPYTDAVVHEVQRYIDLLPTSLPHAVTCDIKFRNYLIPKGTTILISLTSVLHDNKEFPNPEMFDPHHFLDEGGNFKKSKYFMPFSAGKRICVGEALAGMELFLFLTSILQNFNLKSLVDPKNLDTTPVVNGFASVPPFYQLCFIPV", "test": "Cytochrome P450 family 2 subfamily C member 9 (CYP2C9) small molecule antagonists: luciferase biochemical (cell-free) qHTS assay (AID 1645842); also: nearly all actives have a fitted effect of over 55% in size", "conditions": "P450-Glo CYP2C9 enzyme assay, luciferin luminescence; series mostly up to 57.4 µM; activity change, negative = inhibition: at the top concentration", "procedure,_shortened": "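P450-Glo CYP2C9 system: proluciferin substrate with enzyme in mix containing 0.4% BSA, 10 min at room temperature, then NADPH regeneration solution added and incubated 1 h at 37C. Detection reagent stopped reaction; luminescence read after 20 min as RLU.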", "units": {"activity change, negative = inhibition": "%"}, "values": [{"smiles": "COc1ccc(C(C#N)C(C)C)cc1OC", "note": "(stereo not given)", "activity change, negative = inhibition": -22.2}, {"smiles": "CC1(C#N)CCN(c2c(C(=O)N3CCC(S(C)(=O)=O)CC3)cnc3cc(F)c(F)cc23)CC1", "activity change, negative = inhibition": -27.1}, {"smiles": "CC1=C(C(=O)Nc2cc(C(=O)O)ccn2)C(c2ccc(F)cc2Cl)N=C(Nc2nc3ccc(F)cc3o2)N1", "note": "(stereo not given)", "Potency": "23.9 µM (active)"}, {"smiles": "Cc1cccc(NC(c2ccccc2F)c2ccc3ccc(C)nc3c2O)n1", "note": "(stereo not given)", "Potency": "6.01 µM (active)"}, {"smiles": "CC1=C(C(=O)Nc2cccc(-c3nn[nH]n3)c2)C(c2ccccc2Cl)N=C(Nc2nc3ccccc3o2)N1", "note": "(stereo not given)", "Potency": "0.536 µM (active)"}, {"smiles": "CCOC(C(=O)N(C)CCN(C)CCc1ccccc1)(c1ccccc1)c1ccccc1", "Potency": "6.01 µM (active)"}, {"smiles": "CCOc1ccc(C(=O)NCCS(=O)(=O)N2CCN(c3ccccc3F)CC2)cc1OCC", "Potency": "2.13 µM (active)"}, {"smiles": "Cc1ccccc1C(=O)Nc1cccc(-c2nc3cccnc3s2)c1", "Potency": "6.74 µM (active)"}, {"smiles": "Cc1ccc([S+](=O)([O-])NC2CC(C)(C)CC(C)(C)C2)cc1", "Potency": "2.13 µM (active)"}, {"smiles": "COc1ccc(NC(=O)CSc2oc(-c3cccs3)nc2S(=O)(=O)c2ccc(Br)cc2)c(OC)c1", "Potency": "0.477 µM (active)"}, {"smiles": "Cc1ccccc1-n1c(SCc2ccc(Cl)cc2)nc2[nH]ncc2c1=O", "Potency": "2.39 µM (active)"}, {"smiles": "COc1ccc(Br)c2c1-c1nc(NC(=O)c3ccccc3SC)sc1C2", "activity change, negative = inhibition": -20.1}, {"smiles": "Cc1ccc(Nc2nc3ccccc3c3nnc(C)n23)c(C)c1", "Potency": "5.35 µM (active)"}, {"smiles": "COc1ccccc1NC(=O)Cc1c(C(=O)O)[nH]c2ccc(Cl)cc12", "activity change, negative = inhibition": 20.5}, {"smiles": "Cc1ccnc(NC(c2ccccc2F)c2ccc3cccnc3c2O)c1", "note": "(stereo not given)", "Potency": "23.9 µM (active)"}, {"smiles": "O=C(CC1N=C2c3ccccc3N=C(SCc3ccc(F)cc3)N2C1=O)NC1CCCCC1", "note": "(stereo not given)", "Potency": "2.68 µM (active)"}, {"smiles": "COc1ccc(Cn2c(CCC(=O)Nc3cc(C)cc(C)c3)nc3cccnc32)cc1", "Potency": "6.74 µM (active)"}, {"smiles": "COc1cc(C(c2c(C)[nH][nH]c2=O)c2c(C)[nH][nH]c2=O)ccc1OC(=O)c1ccccc1F", "Potency": "10.7 µM (active)"}, {"smiles": "COc1cc(NC(=O)CSc2nc3ccccc3nc2Cc2ccccc2OC)cc(OC)c1", "Potency": "0.301 µM (active)"}, {"smiles": "CC1=CC(O)=NS(=O)(=O)O1", "activity change, negative = inhibition": 1.75}, {"smiles": "CC1=C(C(=O)Nc2nnc(C(F)(F)F)s2)C(c2ccccc2Cl)N=C(Nc2nc3ccccc3o2)N1", "note": "(stereo not given)", "Potency": "10.7 µM (active)"}, {"smiles": "COc1ccc(-c2cn3cccnc3n2)cc1NC(=O)COc1ccccc1", "Potency": "4.77 µM (active)"}, {"smiles": "COc1ccc(NC(=O)CSc2nc3ccccc3n2Cc2cccc(OC)c2)cc1", "Potency": "2.68 µM (active)"}, {"smiles": "Cc1ccc(C)c(Nc2nc3nonc3nc2Nc2cccc(C)c2C)c1", "activity change, negative = inhibition": 10.6}, {"smiles": "Cc1nc2c3ccccc3nc(NNC(=O)CCC(=O)N3CCN(c4cccc(Cl)c4)CC3)n2n1", "Potency": "12 µM (active)"}]}]}
